# Measured values as given in PubChem BioAssay AID743468 (Broad Institute, 2014).
# The list shows a part of the results. Activity calls are given as the source filed them.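 Rule for the calls: active = fitted curve reaching a 40% PDK4 expression rise at or below the top valid tested dose; inconclusive = no clear call, values can overlap the other calls; inactive = the rest, including shifts the wrong way.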
# Experiment: change in PGC-1a target gene PDK4 expression, dose response, C2C12 myotubes, RT-qPCR, cherry-pick (AID 743468)
structure (smiles),measurement,value
N#Cc1ccc(-c2ccc(C3[C@@H]4CN(S(=O)(=O)c5ccc(F)cc5)C[C@H]3N4)cc2)cc1 (stereo partly specified),outcome,inactive
